Source: PubChem BioAssay AID488969 (Vanderbilt High Throughput Screening Facility, 2010)
Where “and” joins values, the source holds several entries; their conditions need not be identical. Equal values may be shown once. Over roughly 110,000 compounds, “z-score” has its median near -0.1; the highest 2% begin near 2. The sample holds the highest values, similar compounds and a random draw of the others, so the mix is not that of the screen. Calls of active or inactive are those of the source.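 How the source made its calls: active means z-score in the third read window above 3 or below -3; inactive means the rest.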

What follows are compounds tested against Metabotropic glutamate receptor 8 (Rattus norvegicus) (UniProt P70579) (assay: rat mGluR8 modulators via GIRK flux, primary screen, cell-based, thallium flux, HTS (AID 488969)). Details: HEK293 rat mGluR8, GIRK (G protein-gated inwardly rectifying potassium channel) thallium flux, FluoZin2; at 10 µM; stronger effect = higher value; submaximal glutamate (EC20) added with thallium.
Chain of Metabotropic glutamate receptor 8 (Rattus norvegicus) (P70579 whole entry, looked up): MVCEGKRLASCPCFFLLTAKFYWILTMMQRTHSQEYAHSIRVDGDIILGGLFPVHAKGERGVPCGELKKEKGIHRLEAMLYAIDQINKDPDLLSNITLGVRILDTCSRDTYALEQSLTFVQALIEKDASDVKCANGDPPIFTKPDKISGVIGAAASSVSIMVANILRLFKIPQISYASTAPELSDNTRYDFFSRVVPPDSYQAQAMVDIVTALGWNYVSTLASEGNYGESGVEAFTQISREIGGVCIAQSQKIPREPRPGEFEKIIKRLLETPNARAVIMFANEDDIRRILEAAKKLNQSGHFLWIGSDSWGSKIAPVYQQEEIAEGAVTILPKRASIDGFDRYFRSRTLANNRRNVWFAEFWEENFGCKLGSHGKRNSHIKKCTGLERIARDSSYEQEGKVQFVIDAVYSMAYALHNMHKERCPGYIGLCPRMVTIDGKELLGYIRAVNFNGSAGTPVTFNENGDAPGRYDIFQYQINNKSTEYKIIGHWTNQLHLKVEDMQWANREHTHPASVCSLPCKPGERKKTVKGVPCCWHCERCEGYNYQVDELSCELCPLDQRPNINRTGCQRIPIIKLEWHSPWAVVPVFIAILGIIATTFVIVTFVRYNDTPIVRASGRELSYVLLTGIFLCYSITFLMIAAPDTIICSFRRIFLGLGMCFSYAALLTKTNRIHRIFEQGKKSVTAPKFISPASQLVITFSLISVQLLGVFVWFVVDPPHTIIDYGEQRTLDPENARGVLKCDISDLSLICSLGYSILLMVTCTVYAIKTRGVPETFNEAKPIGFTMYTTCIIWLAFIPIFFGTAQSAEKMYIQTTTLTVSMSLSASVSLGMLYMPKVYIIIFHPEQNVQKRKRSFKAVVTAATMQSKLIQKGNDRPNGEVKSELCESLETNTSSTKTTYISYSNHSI
With `CCN(CC)S(=O)(=O)c1ccc2nnn(OCC(=O)Nc3cccc(C#N)c3)c2c1` the z-score was -0.793.
For `CN(C)CCNS(=O)(=O)c1ccc(Cl)cc1`, the z-score was 1.34.
With `CCOc1ccc(Nc2ncnc(N)n2)cc1` the z-score was 4.23 (active).
Work on `O=C(CCC(=O)c1ccc(F)cc1)Nc1ccccc1Cl` yielded a z-score of 0.266.
Compound `COc1cc(NS(=O)(=O)c2ccc(Br)s2)cc(OC)c1` has a z-score of 0.398.
`CCN(CC)CCCN1C(=O)c2oc3ccccc3c(=O)c2C1c1cccc(OC)c1OC` (centres undefined) gave a z-score of 0.625.
With `Cc1ccccc1Nc1nc2nonc2nc1N1CCOCC1` the z-score was 6.03 (active).
`CCN(CC)CCCNC(=O)c1cc(-c2cccc(Cl)c2)on1` gave a z-score of 2.64.
Work on `Cc1ccc(C2(C)NC(=O)N(CC(=O)Nc3c(C)n(C)n(-c4ccccc4)c3=O)C2=O)cc1` (centres undefined) yielded a z-score of -0.208.
Compound `Cc1ccccc1OCc1nnc(SCc2cc(=O)[nH]c3ccccc23)n1-c1ccccc1` has a z-score of 0.00735.
Compound `CC(=O)c1nc(N2C(=O)CC(Cc3cccc(C)c3)C2=O)sc1C` (centres undefined) has a z-score of -0.395.
`Cc1cc(-c2n[nH]c(=S)n2Cc2ccccc2)cs1` was tested, and the z-score was 0.453.
`CCOc1cc(N2CCOCC2)c(OCC)cc1NC(=O)COC(=O)CCc1c[nH]c2ccccc12` was tested, and the z-score was 8.03 (active).
`Cc1ccc(Nc2n[nH]c(C)c2[N+](=O)[O-])cc1C` was tested, and the z-score was 2.51.
`CCCCN1C2=C(C(=O)CCC2)C(c2ccc(Cl)c(Cl)c2)C2=C1c1ccccc1C2=O` (centres undefined) gave a z-score of -0.878.
For `CSc1nc(-c2ccccc2)[nH]c(=S)c1C(C)=O`, the z-score was 7.43 (active).
In the case of `O=C(N/N=C/c1cnc2ccccc2n1)c1cccc(F)c1`, the z-score is reported as 0.223.
`COc1cc2[nH]c(=O)n(CCC(=O)N3CCC(N4CCCCC4)CC3)c(=O)c2cc1OC` gave a z-score of 0.8.
Compound `CCC/C(=N\NC(=O)c1csc(C)c1C)c1cccs1` has a z-score of 0.475.
`CC1CCN(C(=O)CSc2nnc(CNC(=O)c3ccco3)o2)CC1` gave a z-score of 2.28.
Compound `COc1cc(/C=N/NC(=O)COc2ccc(Cl)cc2)ccc1OS(=O)(=O)c1ccc(C)cc1` has a z-score of -0.0849.
`CN(c1ccc([N+](=O)[O-])cc1C(=O)Nc1ccccc1)C1CCCCC1` showed a z-score of -0.377.
Compound `O=C(NC1CCCC1)c1cccc(NC(=O)c2ccco2)c1` has a z-score of 0.253.
`CC(C)CN(/C=N/c1sc2c(c1C#N)CCCCC2)CC(C)C` gave a z-score of 2.9.
Compound `Clc1ccc(Oc2cnc3ccccc3n2)cc1` has a z-score of -0.22.
In the case of `CCOC(=O)C1CCN(C(=O)CSc2nnc(-c3ccco3)n2-c2ccccc2)CC1`, the z-score is reported as -0.369.
Work on `Cc1ccc(S(=O)(=O)Cc2nc3ccccc3c(=O)[nH]2)cc1` yielded a z-score of -0.19.
In the case of `Cc1ccc(C)c(-n2cc(-c3ccc(Cl)cc3)nc2SCC(=O)NC2CCS(=O)(=O)C2)c1` (centres undefined), the z-score is reported as -0.524.
`COc1cc(/C=C(\C#N)C(=O)Nc2cccnc2)ccc1OC(C)C` showed a z-score of 2.99.
Compound `CC1(C)CC(=O)C2=C(C1)OC(N)=C(C#N)C2c1cn(-c2ccccc2)nc1-c1ccc(F)cc1` (centres undefined) has a z-score of -0.436.
`C/C(=N\NS(=O)(=O)c1ccc(C)cc1)c1ccc(Br)s1` gave a z-score of -0.207.
Compound `Cc1cc(S(=O)(=O)NCC(=O)O)ccc1F` has a z-score of 0.254.
In the case of `Cc1cc(C)c(C)c(S(=O)(=O)NNC(=O)c2cccc(S(=O)(=O)N3CCOCC3)c2)c1C`, the z-score is reported as -0.174.
In the case of `Cc1cc2cc(CN(CC3CCCO3)C(=S)Nc3ccccc3)c(=O)[nH]c2cc1C` (centres undefined), the z-score is reported as -0.235.
Compound `C=CCSc1[nH]c(=O)cc(C)c1C(N)=O` has a z-score of 0.533.
Work on `O=C(NC1CCCCC1)c1ccccc1-c1ccccc1` yielded a z-score of -0.176.
For `O=C(c1ccco1)N1CCN(C(=O)C2CCN(S(=O)(=O)c3cccc4nsnc34)CC2)CC1`, the z-score was 0.0379.
For `COc1ccc(NC(=O)C2CCCN(S(=O)(=O)c3cccs3)C2)cc1OC` (centres undefined), the z-score was -0.257.
Compound `O=C(c1cc(-c2ccccc2Cl)on1)N1CCN(C(=O)c2ccco2)CC1` has a z-score of 0.424.
`CCOC(=O)c1cc(-c2ccc(OC(F)F)cc2)nc2nc(SC)[nH]c(=O)c12` was tested, and the z-score was -0.208.
In the case of `COC(=O)c1ccccc1NC(=O)C1CC(=O)N(c2ccccc2)C1` (centres undefined), the z-score is reported as -0.0106.
`O=C(c1cc(Cl)ccc1[N+](=O)[O-])n1cnc2ccccc21` was tested, and the z-score was -0.721.
With `CCC(=O)Nc1cccc(NC(=S)NC(=O)c2cccc(C)c2)c1` the z-score was 0.23.
`Cc1nc(NCCc2ccccc2F)c(C#N)c(C)c1[N+](=O)[O-]` gave a z-score of 0.24.
`CCOC(=O)c1c(NC(=O)c2ccccc2C)sc2c1CC(C)(C)OC2` gave a z-score of -0.332.
For `CCOC(=O)CSC1=C(C#N)C(=O)NC(c2ccc(OC)c(OC)c2)S1` (centres undefined), the z-score was 6.39 (active).
For `Cc1ccc(S(=O)(=O)N2CCN(c3cc4c(cc3[N+](=O)[O-])n(C)c(=O)n4C)CC2)cc1`, the z-score was -0.078.
`O=C(C1CCCCC1)N1CCCC(c2nc3c(nnn3Cc3ccccc3)c(=O)[nH]2)C1` (centres undefined) showed a z-score of 2.1.
`COc1ccccc1N1CCN(C(=O)c2cc(-c3ccco3)on2)CC1` gave a z-score of -0.34.
`Cc1nc(/N=C(\N)NC(=O)c2ccccc2)nc2ccccc12` gave a z-score of 2.8.
`O=C(CSc1nnc2scc(-c3ccccc3)n12)Nc1nsc(-c2ccccc2)n1` gave a z-score of -0.713.
In the case of `CNc1ccc(Br)cc(C(=O)/C=C/c2ccc3c(c2)OCO3)c1=O`, the z-score is reported as 0.111.
`CCN1CCN(CCCCSc2ccccc2)CC1` showed a z-score of -0.152.
`Cc1ccc(NCCC(=O)c2ccc(Cl)cc2)cc1` showed a z-score of -0.27.
Work on `CCOc1ccc2nc(SCc3ccccc3C#N)sc2c1` yielded a z-score of -0.141.
`NC(=O)CSc1ncc(-c2ccccc2)[nH]1` gave a z-score of 0.142.
`CCCCNC(=S)NC(=O)c1ccc([N+](=O)[O-])cc1` was tested, and the z-score was 7.01 (active).
In the case of `Cc1sc2ncnc(SCc3ccco3)c2c1C`, the z-score is reported as 3.43 (active).
In the case of `O=C(NCc1ccco1)C1CCN(c2ccc(N3CCOCC3)nn2)CC1`, the z-score is reported as 0.321.
In the case of `COc1nc(-c2ccccc2)cc(C(F)(F)F)n1`, the z-score is reported as 0.0363.
`CC(=O)c1cccc(NC(=O)COC(=O)c2cccc(N3C(=O)c4ccccc4C3=O)c2)c1` showed a z-score of 0.155.
`C=C(C)C1CC=C(C)/C(=N/NC(=O)COc2cccc3ccccc23)C1` (centres undefined) showed a z-score of 0.0808.
`CC1CCN(S(=O)(=O)c2ccc(NC(=O)CN3CCN(C)CC3)cc2)CC1` was tested, and the z-score was 0.193.
`CCCCNC(=S)NNC(=O)c1ccco1` gave a z-score of -0.0425.
`O=C(Nc1ccccc1)c1ccccc1NS(=O)(=O)c1ccc(Cl)s1` was tested, and the z-score was -3.39 (active).
With `CN(C)c1cccc(C(=O)Nc2ccc(N3CCOCC3)cc2)c1` the z-score was -0.0628.
`C=C(C)C1CC=C(C)/C(=N/NC(=S)Nc2ccccc2)C1` (centres undefined) was tested, and the z-score was 2.35.
For `Cc1cc(C)cc(OCC(=O)Nc2ccc3c(c2)C(=O)c2ccccc2C3=O)c1`, the z-score was -0.124.
`CCOC(=O)C(Oc1ccc2c(-c3ccccc3)cc(=O)oc2c1C)c1ccccc1` (centres undefined) was tested, and the z-score was -0.0738.
For `O=C(C(=O)N1CCCc2ccccc21)N1CCCc2ccccc21`, the z-score was 0.0396.
Work on `Cc1ccc(NC(=O)Cc2c(Cl)cccc2Cl)cc1S(=O)(=O)N(C)C` yielded a z-score of 1.
`OCc1cn(-c2ccccc2)nc1-c1ccc(-c2nn(-c3ccccc3)cc2CO)cc1` was tested, and the z-score was 0.428.
`O=C(Cc1ccccc1)NC(NC(=S)Nc1cc(Cl)ccc1Cl)C(Cl)(Cl)Cl` (centres undefined) was tested, and the z-score was -0.195.
With `CCOc1ccc(C2=NNC(c3cccs3)=Nc3ccc(OC)cc32)cc1` the z-score was 3.11 (active).
`CN(CC(=O)NCCN1CCN(c2ccccc2)CC1)S(=O)(=O)c1ccc2c(c1)CCC(=O)N2` showed a z-score of 0.291.
In the case of `O=C(O)CC(=O)NC12CC3CC(CC(C3)C1)C2`, the z-score is reported as -0.251 and -0.244.
Compound `CCn1c(SCc2ccc(C#N)cc2)nnc1-c1cccc(Cl)c1` has a z-score of -0.177.
`Cc1nnc(SCC(=O)N2CC(=O)Nc3ccccc32)n1Cc1ccccc1` gave a z-score of -0.151.
`Cc1nc2ccccc2cc1C(=O)O` gave a z-score of 0.0939.
With `c1nc(NCC2CCCO2)c2[nH]cnc2n1` (centres undefined) the z-score was 0.26.
In the case of `S=C(Nc1ccc(Oc2ccccc2)cc1)NC1CCCCCC1`, the z-score is reported as 0.425.
In the case of `CCOC(=O)c1c(-c2ccc(C)o2)csc1NC(=S)NC(=O)c1ccccc1Br`, the z-score is reported as 0.406.
Compound `Cc1cccc(Nc2nc(N)c([N+](=O)[O-])c(NCc3ccco3)n2)c1` has a z-score of 2.38.
Compound `CN(C(=O)COC(=O)c1ccccc1SCC(=O)NC1CCCCCCC1)C1CCS(=O)(=O)C1` (centres undefined) has a z-score of -0.32.
In the case of `CC(C)C1Cc2c(sc3[nH]c(=S)n(Cc4ccccc4)c(=O)c23)CO1` (centres undefined), the z-score is reported as 5.29 (active).
With `O=C(NC(=S)NCc1ccc2c(c1)OCO2)c1ccccc1` the z-score was 1.1.
`O=C(OCCN1C(=O)c2cccc3c(N4CCOCC4)ccc(c23)C1=O)c1ccccc1Cl` was tested, and the z-score was -0.723.
`S=C(NCCc1ccccc1)Nc1ccc(Br)cc1` showed a z-score of 0.268.
`Cc1ccc(C)c(N2CCN(S(=O)(=O)c3c(C)noc3/C=C/N(C)C)CC2)c1` was tested, and the z-score was -0.559.
For `Cc1cc(C)cc(NS(=O)(=O)c2ccc(NC(=S)Nc3ccccc3)cc2)c1`, the z-score was 9.02e-05.
Compound `CC1=CC(C)(C)Nc2ccc(OC(=O)C(Cc3ccccc3)N3C(=O)C4CCCCC4C3=O)cc21` (centres undefined) has a z-score of 2.63.
`CC(C)c1ccc(-c2noc(C3CCCN(S(C)(=O)=O)C3)n2)cc1` (centres undefined) was tested, and the z-score was 5.82 (active).
`O=C(N/N=C/c1cccs1)c1cccs1` showed a z-score of 0.0886.
For `Cc1ccc(-c2cc(-c3ccccc3[N+](=O)[O-])[nH]n2)c(O)c1`, the z-score was -0.292.
For `CC(C)c1ccc2[nH]c(O)c(N=NC(=S)NCCc3ccccc3)c2c1`, the z-score was 0.396.
Compound `Cc1onc(-c2ccccc2)c1C(=O)Nc1cccc2nsnc12` has a z-score of -0.396.
`Cc1cc(C)cc(NC(=O)CN(C)S(=O)(=O)c2cnc[nH]2)c1` showed a z-score of -0.129.
`N#Cc1nc(-c2ccccc2)oc1NCC1CCCO1` (centres undefined) showed a z-score of -0.084.
With `COc1cc(OC)cc(C(=O)NCc2nc(-c3ccccc3)no2)c1` the z-score was -0.942.
In the case of `Cc1noc(NS(=O)(=O)c2ccc(NC(=O)CS(=O)(=O)c3ccccc3)cc2)c1C`, the z-score is reported as 0.155.
`Cn1c(N2CCC(C(N)=O)CC2)nc2c1c(=O)n(Cc1ccc(Cl)cc1)c(=O)n2C` was tested, and the z-score was -0.154.
For `CC(=O)c1ccc(N2CCN(C(=O)CCCn3c(=S)[nH]c4cc5c(cc4c3=O)OCO5)CC2)cc1`, the z-score was 2.56.
For `CS(=O)(=O)c1ccc2nc(NC(=O)Nc3ccc(Cl)cc3)sc2c1`, the z-score was 0.161.
`CCn1c(-c2csc3c2CCCC3)n[nH]c1=S` was tested, and the z-score was -0.181.
Compound `COc1ccc(-c2nc(CS(=O)(=O)CC(=O)NCCc3cc(OC)ccc3OC)c(C)o2)cc1` has a z-score of -0.299.
In the case of `CCSc1nnc(NC(=O)CC)s1`, the z-score is reported as 5.27 (active).
For `CC(=O)Nc1nc2ccc(-c3nc4ccccc4o3)cc2s1`, the z-score was 2.69.
With `Cc1nc2cc(N3CCCCC3)c(NC(=O)c3ccncc3)cc2c(=O)n1Cc1ccc(Cl)cc1` the z-score was -0.37.
Work on `COC(=O)Nc1ccc(OC)c(OC)c1` yielded a z-score of 0.503.
With `CCOC(=O)C(CCCCOc1cccc(CC)c1)C(=O)OCC` the z-score was 3.18 (active).
`CC(C)C(=O)Nc1cccc(NC(=O)c2ccc(Cl)cc2Cl)c1` was tested, and the z-score was -0.304.
In the case of `CCCCCCCCCn1c2c(c(=N)c3c1CCC3)CCC2`, the z-score is reported as 4.64 (active).
For `CCN(CC)C(=O)C(=O)N/N=C/c1ccc(Br)cc1`, the z-score was 0.0116.
In the case of `CCC1CCCCN1C(=O)C1CC(c2cc(Cl)c(OC)cc2OC)=NO1` (centres undefined), the z-score is reported as -0.518.
